Holding throughout (type): functional
Assay [1] relates to Plasmodium falciparum. The experiment in a line: GSK_TCMDC: Inhibition of Plasmodium falciparum 3D7 in whole red blood cells, using parasite LDH activity as an index of growth. Test compounds present at 2uM.
The subject of assay [2] is Plasmodium falciparum. The experiment in a line: GSK_TCMDC: Inhibition of Plasmodium falciparum Dd2 in whole red blood cells, using parasite LDH activity as an index of growth. Test compounds present at 2uM.
Another assay deals with HepG2. The experiment in a line: GSK_TCMDC: Percent inhibition of human HepG2 cell line. Test compounds present at 10uM.

The record followed here is ChEMBL document CHEMBL1157539, “Thousands of chemical starting points for antimalarial lead identification” (Nature, 2010).

One may read the Inhibition as the change of the read-out against control, counted positive when it falls. Consider `O=C(Nc1cc(C(F)(F)F)cc(C(F)(F)F)c1)NC(CCCN1CCC2(CC1)OCc1ccccc12)c1ccc(Cl)c(Cl)c1` (stereo not drawn), for which the Inhibition in the assay on Plasmodium falciparum [1] is on record as 94%; in the assay on Plasmodium falciparum [2] it was 87%; in the assay on HepG2 it was 26%.
For `CN(Cc1cc(C(F)(F)F)cc(C(F)(F)F)c1)C(=O)C(Cc1ccc(F)cc1)C1CCCNC1` (stereo not drawn), in that order: 96%, 89% and 10%.
Regarding `COc1cc2c(cc1C(F)(F)F)N(C(=O)Nc1cccc(-c3ccc(CN(C)C)cc3)c1)CC2`, the Inhibition with Plasmodium falciparum [1] was 100%; with Plasmodium falciparum [2], 93%; in the assay on HepG2 it was 95%.
In the same order, the values of `COc1cccc(NC(=O)COc2ccc(C(=O)Nc3nc4ccccc4[nH]3)cc2)c1` are 99%, 29% and 19%.
For `COc1cccc(Nc2nccc(-c3c(-c4cccc(NC(=O)c5c(F)cccc5F)c4)nn4ccccc34)n2)c1`, in that order: 98%, 98% and 35%.
In the same order, the values of `COc1ccc(C(=O)Nc2ccc(Cl)cc2C(=O)Nc2ccncc2)cc1` are 91%, 29% and 7%.
`CC(C)c1cc2c(ccc3nc(N)nc(N)c32)[nH]1`: the Inhibition is recorded as 93% in the assay with Plasmodium falciparum [1], 4% with Plasmodium falciparum [2] and 49% in the assay on HepG2.
Regarding `COc1ccc(-c2cccc(NC(=O)c3cccc(C#N)c3)c2)cc1CN(C)CCO.O=C(O)C(F)(F)F`, the Inhibition with Plasmodium falciparum [1] was determined as 96%; in the assay on Plasmodium falciparum [2], 30%; in the assay on HepG2 it was 28%.
For the molecule `CN1CCOc2ccc(Nc3nnc(-c4cccc(-c5cccnc5)c4)o3)cc2C1`, the Inhibition in the assay on Plasmodium falciparum [1] worked out at 100%; in the assay with Plasmodium falciparum [2] it was 100%; with HepG2 it was 0%.
Turning to `CC[C@H]1CN(C/C=C/c2ccc(OC)cc2)CC[C@H]1CCCc1ccnc2ccc(O)cc12`, the Inhibition with Plasmodium falciparum [1] worked out at 99%; with Plasmodium falciparum [2], 72%; in the assay with HepG2 it was 24%.
In the same order, the values of `Cc1nc(-c2ccc(C(F)(F)F)cn2)sc1C(=O)N1CCc2cc3nccc(N4CCN5CCC[C@H]5C4)c3cc21.Cl` are 100%, 72% and 5%.
As for `CNCc1cccc(-c2ccc3ccnc(N)c3c2)c1`, the Inhibition with Plasmodium falciparum [1] is on record as 100%; in the assay on Plasmodium falciparum [2], 98%; in the assay with HepG2, 20%.
In the same order, the values of `CC(C)N(CC(=O)c1ccc(O)c(C(=O)O)c1)Cc1ccccc1.Cl` are 97%, 26% and 0%.
In the same order, the values of `CCCCCCN1CCCN(Cc2cccc(NC(=O)c3cc4ccccc4s3)c2)CC1.O=C(O)C(F)(F)F` are 88%, 53% and 31%.
For `CC(=O)Nc1ccc(CN2CCC(NC(=O)c3ccc(-c4cccc(Cl)c4)s3)CC2)cc1.O=C(O)C(F)(F)F`, in that order: 97%, 59% and 34%.
In the case of `O=C(Nc1ccc(C(F)(F)F)cc1)c1ccc(S(=O)(=O)NC2CCN(CC3CCCCC3)CC2)cc1.O=C(O)C(F)(F)F`, the Inhibition with Plasmodium falciparum [1] is 100%; in the assay with Plasmodium falciparum [2], 20%; in the assay with HepG2, 30%.
In the same order, the values of `COCCCNC(=O)c1ccc(O)c(-c2cc(Cl)cc(Cl)c2)c1` are 94%, 34% and 22%.
In the same order, the values of `CC(C)C(C(=O)n1cc2c(ccc3nc(N)nc(N)c32)n1)C(C)C` are 98%, 49% and 58%.
`O=C(Nc1ccc(Cl)cc1)Nc1cccc(CCNCc2ccccc2)c1.O=C(O)C(F)(F)F`: the Inhibition with Plasmodium falciparum [1] stood at 100%; in the assay with Plasmodium falciparum [2] it was 12%; with HepG2, 16%.
In the same order, the values of `CCOC(=O)N1CCN(C(=O)Nc2ccc(Cl)cc2)CC1` are 92%, 0% and 4%.
For `COc1ccc(NC(=O)/C=C/c2ccccc2Cl)cc1OCCN1CCC(NC2CC2)CC1`, in that order: 100%, 66% and 23%.
Consider `OC(CNCCCc1ccccc1)c1cc(OCc2ccccc2)cc(OCc2ccccc2)c1` (stereo not drawn), for which the Inhibition stood at 93% with Plasmodium falciparum [1], 85% in the assay with Plasmodium falciparum [2] and 8% in the assay on HepG2.
Consider `FC(F)(F)c1ccc2[nH]c(-c3ccc(-c4cccc(CN5CCCCC5)c4)cc3)nc2c1.O=C(O)C(F)(F)F`, for which the Inhibition stood at 100% with Plasmodium falciparum [1], 99% in the assay on Plasmodium falciparum [2] and 22% in the assay on HepG2.
For `Cc1cccc(NC(=S)NC2CCN(CCCCCNC(=O)/C=C/c3ccc(Cl)c(Cl)c3)CC2)c1`, in that order: 97%, 19% and 14%.
In the same order, the values of `CC(C)OC(=O)c1ccc(NC(=O)N[C@@H](Cc2ccc(O)cc2)C(=O)NC2CCC(CCN3C4CCC3c3ccccc34)CC2)cc1.O=C(O)C(F)(F)F` (stereo partly drawn) are 95%, 67% and 3%.
On to `CCCN(CCC)S(=O)(=O)c1ccc(C(=O)N2CCC(C(=O)OCC)CC2)cc1`, for which the Inhibition in the assay on Plasmodium falciparum [1] worked out at 98%; in the assay with Plasmodium falciparum [2] it was 41%; in the assay on HepG2, 26%.
As to `Cl.OCC(CO)(CO)NCc1ccc2c3c(cccc13)-c1ccccc1-2`, the results for the Inhibition in the assay on Plasmodium falciparum [1], in the assay with Plasmodium falciparum [2] and in the assay on HepG2 were 87%, 76% and 73%, respectively.
In the same order, the values of `COc1ccc2c(NN=Cc3ccncc3)ccnc2c1` are 95%, 6% and 0%.
For `O=C(NCc1cccc(F)c1)Nc1cccc(-c2cccc(-c3nc4cc(C(F)(F)F)ccc4[nH]3)c2)c1`, in that order: 93%, 32% and 55%.
Regarding `Cc1nc(C)c(-c2ccc(-c3ccc(F)cc3)cc2)c(O)c1Br`, the results for the Inhibition with Plasmodium falciparum [1], in the assay on Plasmodium falciparum [2] and in the assay on HepG2 were 94%, 52% and 12%, respectively.
As for `O=C(Nc1cc(C(F)(F)F)cc(C(F)(F)F)c1)Nc1ccc(Cl)c(Cl)c1`, the Inhibition is 100% in the assay on Plasmodium falciparum [1], 100% in the assay on Plasmodium falciparum [2] and 58% in the assay with HepG2.
